From PubChem BioAssay (NCATS) come the findings set out here.

SMILES strings stand for the structures. “And” between values parts separate entries of the source, which are not always exact repeats. Equal entries are not always repeated. Inconclusive results are not listed. Unmarked numbers belong to inactive results. The source made the active and inactive calls. Calls follow the shape of the dose curve; as a rule, active = well fitted activation curve with a large enough effect; inconclusive = small, poorly fitted or top-dose-only effect; inactive = no such curve, though single readings can be large or run the other way.
Potency is read from the fitted curve at half-maximal effect.

Sequence of Cellular tumor antigen p53 (Homo sapiens) (P04637 whole entry, looked up): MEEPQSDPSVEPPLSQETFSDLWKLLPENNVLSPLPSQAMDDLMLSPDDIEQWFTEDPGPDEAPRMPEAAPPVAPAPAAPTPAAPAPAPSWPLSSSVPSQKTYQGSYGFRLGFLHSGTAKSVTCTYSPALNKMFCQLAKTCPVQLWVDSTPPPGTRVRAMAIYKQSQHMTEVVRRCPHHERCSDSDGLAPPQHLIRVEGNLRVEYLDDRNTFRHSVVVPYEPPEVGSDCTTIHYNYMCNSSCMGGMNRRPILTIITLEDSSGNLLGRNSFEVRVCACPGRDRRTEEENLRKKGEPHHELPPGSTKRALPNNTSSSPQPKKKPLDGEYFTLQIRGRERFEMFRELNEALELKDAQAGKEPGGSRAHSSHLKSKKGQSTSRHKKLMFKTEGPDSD

For this assay, the target named is Cellular tumor antigen p53 (Homo sapiens) (UniProt P04637). Briefly: Primary qHTS for small molecule compounds that upregulate eGFP-tagged delta133p53alpha (in N-terminal) cells. (AID 2060322). Also: nearly all actives have a fitted effect of over 75% in size.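 As to activation: series mostly up to about 56 µM; 0% = DMSO vehicle and 100% = reference activator.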 As to conditions: NCI-H358 eGFP-delta133p53alpha fluorescence, 24 h; activation: hits give high values. Summed up:
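NCI-H358 cells pre-induced 24 h with 10 ng/ml doxycycline to express N-terminal eGFP-delta133p53alpha, then dosed 24 h at 37C without doxycycline; fixed, Hoechst-stained, GFP intensity by laser scanning cytometry, normalized to DMSO (0%) and 57.5 uM 5-azacytidine (100%).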
(In general: qHTS replaces the single test concentration by a dilution series.)
In the case of `CNC(=O)c1c(-c2ccc(F)cc2)oc2cc(N(CCO)S(C)(=O)=O)c(C3CC3)cc12`, the activation was -6.02% and -15.2%. Same read-out and setting: the value for `CN1C(=O)N[C@@H](Cc2c[nH]c3c(Cl)cccc23)C1=O` was -25.9%; that for `CC[C@@H]1C(=O)N(C)c2cnc(Nc3ccc(C(=O)NC4CCC(N5CCN(CC6CC6)CC5)CC4)cc3OC)nc2N1C(C)C` (stereo partly specified) was -21.7%; that for `C[C@@H]1CN(Cc2ccc(F)cc2)[C@@H](C)CN1C(=O)c1cc2c(C(=O)C(=O)N(C)C)cn(C)c2cc1Cl` was 10.3% and -3.57%.

As for `CN1CCN(c2ccc(OC(F)(F)F)c(Nc3ncc4c(n3)-c3c(c(C(N)=O)nn3CCO)CC4)c2)CC1`, the activation was 85.7%. With `Cc1ccc2c(c1)C(=O)[C@]1(O)CCN(c3ccccc3)C1=N2`, the activation was -1.14% and -10.7%.

Turning to `NCCOc1cc(C(=O)Nc2cc(OCCN)c3ccccc3n2)nc(C(=O)Nc2cc(OCCN)c3ccccc3n2)c1`, the Potency is 193 nM (active).

`C=CC(=O)Nc1cccc(Sc2nc(Nc3ccc(N4CCN(C)CC4)cc3)ncc2Cl)c1`: the Potency is 12000 nM (active).

Consider `CC(C)c1nn(-c2c(Cl)cccc2Cl)c2nc(Cc3ccc(OCCO)cc3)[nH]c(=O)c12`, for which the Potency is 68.5 nM (active) and 60.1 nM (active).

Take `COc1ccc(-c2c(-c3ccc(O)cc3O)n[nH]c2C)cc1`: the activation is -3.77%. Still for that read-out and setting: with `CC(C)[C@H](CO)Nc1nc(Nc2ccc(C(=O)O)c(Cl)c2)c2ncn(C(C)C)c2n1` the figure was 6.33%. Regarding `FC(F)(F)c1ccc(/C=C/c2nc(COc3ccc(CCCCn4ccnn4)cc3)co2)cc1`, the activation is 18.8%. For the compound `CC(C)n1nc(-c2ccc3oc(N)nc3c2)c2c(N)ncnc21`, the activation is 5.06% and 13.4%. Still for that read-out and setting: the value for `CC[C@H](NC(=O)[C@H](CS(=O)(=O)CC1CC1)N[C@@H](c1ccc(F)cc1)C(F)(F)F)C(=O)C(=O)NC1CC1` was 21.7%. The same measure, in the same setting: the value for `O=C(Nc1ccc(Oc2ccnc3[nH]ccc23)c(F)c1)c1cccn(-c2ccc(F)cc2)c1=O` was -27.3% and -22.3%. As for `CNC(=O)c1nn(C)c2c1C(C)(C)Cc1cnc(Nc3ccc(N4CCN(C)CC4)cc3)nc1-2`, the Potency is 38.5 µM (active) and 9.53 µM (active). `NS(=O)(=O)c1cc(Cl)c(Cl)c(S(N)(=O)=O)c1`: the activation is -9.17% and 1%. Same read-out and setting: the value for `COc1cccc2c1c(O)c(C(=O)N(C)c1ccc(C(F)(F)F)cc1)c(=O)n2C` was 10.1%. Still for that read-out and setting: with `O=C(Nc1ccc(F)c(C(F)(F)F)c1)Nc1nnc(-c2ccncc2)s1` the figure was -20.5% and 5%; with `Cc1c(F)cc(C(=O)NC2CC2)cc1-c1c(F)cn2c(C(C)(C)C)nnc2c1F`, -8.93%. `CN(C)C/C=C/C(=O)Nc1ccc(C(=O)Nc2cccc(Nc3ncc(Cl)c(-c4c[nH]c5ccccc45)n3)c2)cc1`: the Potency is 269 nM (active) and 343 nM (active).

Turning to `CCCCc1ccc(NS(=O)(=O)c2ccc(C)c(C(=O)N3CCN(c4cccc(C)c4C)CC3)c2)cc1`, the activation was -4.4%. As to `CCOC(=O)c1ccnc(CNCC(=O)N(CC)CCN(C)C)c1`, the activation is 8.33%. The same measure, in the same setting: the value for `COc1ccc(-c2c(C)nn3c(NCCN4CCOCC4)cc(C)nc23)cc1OC` was 7%; that for `CCS(=O)(=O)N1CCN(c2ccc(Nc3ncc(C(N)=O)c(NC4CC4)n3)cc2)CC1` was 25.7%; that for `O=C([C@@H](Cc1cccc(C(F)(F)F)c1)NS(=O)(=O)c1cc(F)c2c(c1)CCNC2)N1CCCC1` was -6.33%. The same measure, in the same setting: with `O=C(O)[C@H](CC(=O)N1C[C@H]2CCCC[C@H]2C1)Cc1ccccc1` the figure was 38.3%. For the compound `c1ccc2c(Oc3nc(Nc4ccc(N5CCOCC5)cc4)c4ncn(C5CCCCC5)c4n3)cccc2c1`, the activation was 9.2% and -7.64%. As for `CCNC(=O)[C@H]1O[C@@H](n2cnc3c(N)nc(NCCc4ccc(CCC(=O)O)cc4)nc32)[C@H](O)[C@@H]1O`, the activation was -4.46%.

`Cc1ccc(S(=O)(=O)Cc2nc(-c3ccc(C(=O)NCc4cccnc4)cc3)oc2C)cc1`: the activation is 26.3%. Same read-out and setting: the value for `COc1cc(C(=O)N2CCC(N3CCN(C)CC3)CC2)ccc1Nc1ncc2c(n1)N(C)c1ccccc1C(=O)N2C` was -6.3% and 0.893%.
